In all, about 400,000 compounds went through this assay and about 2,100 (0.53%) were called active. Roughly 14% stayed inconclusive and do not appear here. No rule for the calls is given here. This excerpt belongs to a sample that is enriched for actives.
Each molecule was assayed against Ataxin-2 (Homo sapiens) (UniProt Q99700) (assay: qHTS for Inhibitors of ATXN expression.).
Ataxin-2 (Homo sapiens), sequence (Q99700 whole entry): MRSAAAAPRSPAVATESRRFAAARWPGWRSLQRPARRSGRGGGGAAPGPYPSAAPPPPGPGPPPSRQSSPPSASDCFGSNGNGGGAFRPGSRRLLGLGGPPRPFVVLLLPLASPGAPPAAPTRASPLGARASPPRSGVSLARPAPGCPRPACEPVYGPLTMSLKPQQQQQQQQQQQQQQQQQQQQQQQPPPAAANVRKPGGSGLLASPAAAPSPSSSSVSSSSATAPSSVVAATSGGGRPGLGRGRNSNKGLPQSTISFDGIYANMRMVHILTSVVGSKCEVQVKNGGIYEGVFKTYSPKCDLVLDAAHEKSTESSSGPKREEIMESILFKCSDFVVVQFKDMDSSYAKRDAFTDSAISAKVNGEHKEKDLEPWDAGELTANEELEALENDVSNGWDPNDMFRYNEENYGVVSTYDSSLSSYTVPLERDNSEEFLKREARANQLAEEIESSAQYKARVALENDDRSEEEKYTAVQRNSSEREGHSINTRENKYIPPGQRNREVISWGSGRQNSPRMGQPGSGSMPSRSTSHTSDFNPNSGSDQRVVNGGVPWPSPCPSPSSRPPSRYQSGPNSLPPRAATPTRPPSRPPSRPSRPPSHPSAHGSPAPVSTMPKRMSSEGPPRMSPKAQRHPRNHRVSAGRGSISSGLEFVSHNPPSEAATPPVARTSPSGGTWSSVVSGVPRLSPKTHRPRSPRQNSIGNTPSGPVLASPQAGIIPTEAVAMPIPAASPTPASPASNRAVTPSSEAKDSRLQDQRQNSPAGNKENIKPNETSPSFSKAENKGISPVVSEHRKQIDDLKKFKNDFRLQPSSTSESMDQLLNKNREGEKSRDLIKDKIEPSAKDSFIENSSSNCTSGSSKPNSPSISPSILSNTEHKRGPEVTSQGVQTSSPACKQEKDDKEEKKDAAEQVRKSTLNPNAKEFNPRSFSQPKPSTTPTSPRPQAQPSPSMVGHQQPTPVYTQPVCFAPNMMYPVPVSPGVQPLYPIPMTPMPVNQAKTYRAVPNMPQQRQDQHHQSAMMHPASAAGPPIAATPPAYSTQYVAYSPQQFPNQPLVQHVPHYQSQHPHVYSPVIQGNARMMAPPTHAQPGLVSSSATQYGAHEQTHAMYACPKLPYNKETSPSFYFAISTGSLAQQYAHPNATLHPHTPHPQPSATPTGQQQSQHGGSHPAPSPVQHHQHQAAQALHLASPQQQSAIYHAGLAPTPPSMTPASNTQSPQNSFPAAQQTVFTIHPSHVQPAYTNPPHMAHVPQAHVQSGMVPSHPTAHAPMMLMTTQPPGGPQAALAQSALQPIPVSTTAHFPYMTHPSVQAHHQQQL
Type: functional
With `CCCOc1ccc(C(=O)C(CCC(CNCC)C(=O)c2ccc(OCCC)cc2)CNCC)cc1` (stereo not drawn) the Potency was 22.4 µM (active).
For `Cc1ccc(C(=O)NCCc2ccccc2)cc1N1CCCC1=O`, the Potency was “inactive”.
`CCNc1nc(NCC)n2c(SC(C(=O)Nc3cc(Cl)cc(Cl)c3)c3ccccc3)nnc2n1` (stereo not drawn) was tested, and the Potency was 39.8 µM (active).
`COc1ccc(-c2cc(C(F)(F)F)nc(S(=O)(=O)CCCC(=O)Nc3cccc(O)c3)n2)cc1OC` was tested, and the Potency was 15 µM (active).
In the case of `Cc1cc(C)cc(NC(S)=NCCN(C2CCCCC2)C2CCCC2)c1`, the Potency is reported as 39.8 µM (active).
For `O=c1oc2cc(O)ccc2c2ccccc12`, the Potency was “inactive”.
For `Cn1c(=O)oc2cc(S(=O)(=O)N3CCCC3)ccc21`, the Potency was “inactive”.
`Oc1cccc(Nc2c3ccccc3nc3ccccc23)c1` was tested, and the Potency was “inactive”.
With `CC(C)C(=O)NC(Nc1cc(C(F)(F)F)ccc1Cl)C(Cl)(Cl)Cl` (stereo not drawn) the Potency was “inactive”.
`COC(=O)c1cc(CN2CCN(c3ccccc3)CC2)ccc1O` was tested, and the Potency was “inactive”.
With `COCCN(C(=O)CCl)C(C(=O)NC1CCCCC1)c1ccccc1C` (stereo not drawn) the Potency was 25.1 µM (active).
`COCCNC(=O)c1cnn2c(C(F)(F)F)cc(-c3ccc(C)cc3)nc12` was tested, and the Potency was “inactive”.
With `CC1(C)OC(=O)C(/C=N\Nc2c(Cl)cc(Cl)cc2Cl)=C(O)O1` the Potency was “inactive”.
In the case of `Cc1cc(N/N=C/c2ccc([N+](=O)[O-])o2)nc2ccccc12`, the Potency is reported as “inactive”.
In the case of `CC(=O)Nc1cccc(-c2csc(Nc3cc(C)ccn3)n2)c1`, the Potency is reported as 25.1 µM (active).
With `Cc1cccc(CC(=O)NC2CCN(C)CC2)c1` the Potency was “inactive”.
`COc1ccc(C2C=C(c3ccccc3)Nc3nc(NS(=O)(=O)c4ccccc4)nn32)cc1` (stereo not drawn) was tested, and the Potency was “inactive”.
With `CCc1cc(=O)oc2c(CN3CCN(C)CC3)c(O)ccc12` the Potency was “inactive”.
In the case of `CCOc1cc(C(=O)O)ccc1OCCOc1ccccc1`, the Potency is reported as “inactive”.
`O=C(OCC1CCNCC1)c1ccc(F)cc1` was tested, and the Potency was “inactive”.
With `O=C(CSc1ncccn1)N/N=C/c1ccccc1[N+](=O)[O-]` the Potency was “inactive”.
With `COCCCC1CCN(C(=O)C2CCC(=O)N(CCCc3ccccc3)C2)CC1` (stereo not drawn) the Potency was “inactive”.
For `CC(C)C[C@@H](CN1CCC[C@@H]1CN1C(=O)C(=O)NC[C@@H]1Cc1ccccc1)N1C[C@H](Cc2ccc(O)cc2)N(CC2CCCCCC2)C(=O)C1=O`, the Potency was 28.2 µM (active).
In the case of `COc1cc2c(cc1NC(=O)COC(=O)/C=C/c1ccccc1)oc1ccccc12`, the Potency is reported as 17.8 µM (active).
For `CCOc1cccc(NC(=O)c2sc3nc(-c4ccc(F)cc4)ccc3c2N)c1`, the Potency was “inactive”.
For `CC(=O)n1cc(C(C[N+](=O)[O-])SCCN)c2ccccc21` (stereo not drawn), the Potency was 22.4 µM (active).
`CC(C)c1cc(NCc2ccccn2)n2c(nc3ccccc32)c1C#N` was tested, and the Potency was “inactive”.
For `CCN(CCCn1c(=S)[nH]c2ccc(N3CCOCC3)cc2c1=O)c1ccccc1`, the Potency was “inactive”.
In the case of `Nc1c2ccccc2nc2ccccc12`, the Potency is reported as “inactive”.
In the case of `COc1ccccc1Nc1nc2cc(C)ccc2cc1C#N`, the Potency is reported as “inactive”.
For `Nc1c(C(=O)c2ccccc2)sc2nsc(SCCN3CCOCC3)c12`, the Potency was “inactive”.
In the case of `Cc1cc(C)c2sc(N(CCCN(C)C)C(=O)c3ccc(S(=O)(=O)N(C)C4CCCCC4)cc3)nc2c1`, the Potency is reported as 35.5 µM (active).
With `COc1ccccc1NC(=S)NC(=O)CCc1ccccc1` the Potency was “inactive”.
With `COc1ccc(C(=O)NCCNc2nc3c(C)cccc3cc2C#N)cc1OC` the Potency was “inactive”.
With `Cc1ccc(-c2cc(C(=O)NCC3(N(C)C)CCCCC3)c3ccccc3n2)o1` the Potency was “inactive”.
With `COc1cccc2c1C(=O)c1c(O)c3c(c(O)c1C2=O)C[C@](O)(C(C)=O)C[C@H]3O[C@@H]1C[C@H](N)[C@H](O)[C@H](C)O1` the Potency was 1 µM (active).
With `CCOc1ccc(S(=O)(=O)[N-]c2nc3ccccc3nc2-[n+]2ccc(NC(=O)c3ccccc3C)cc2)cc1` the Potency was “inactive”.
In the case of `CNC(=S)N/N=C/c1c2ccccc2c(Cl)c2ccccc12`, the Potency is reported as “inactive”.
For `CCn1nc(NC(=O)c2ccccc2)c2cc3cccc(C)c3nc21`, the Potency was “inactive”.
In the case of `CCCCc1cc(-c2nnc(S)o2)c2ccccc2n1`, the Potency is reported as “inactive”.
For `CCc1ccc(OCCSc2nc3ccccc3n2CC(=O)N2CCCCC2)cc1`, the Potency was 39.8 µM (active).
In the case of `CNc1nc(-c2cccs2)cc(C(F)(F)F)c1C#N`, the Potency is reported as “inactive”.
In the case of `Cn1cc(CN2CCc3c([nH]c4ccccc34)C2C2CCCCC2)cn1` (stereo not drawn), the Potency is reported as “inactive”.
`Cc1c(O)c(CN2CCCC2)cc2c3c(c(=O)oc12)CCC3` was tested, and the Potency was “inactive”.
For `CC(=O)Nc1cc(-c2cccc(NS(C)(=O)=O)c2)cn2c(-c3cccc(C(F)(F)F)c3)cnc12`, the Potency was 35.5 µM (active).
With `Cc1cc(C)c2c(N)c(C(=O)Nc3nccs3)sc2n1` the Potency was “inactive”.
`Cn1c2ccccc2c2nnc(NN)nc21` was tested, and the Potency was “inactive”.
`Cc1ccc2nc3c(cc(C(=O)NC4CCCCC4)c(=N)n3C3CCCCC3)c(=O)n2c1` was tested, and the Potency was “inactive”.
With `N#Cc1c(N)n(-c2cccc(Cl)c2)c2nc3ccccc3nc12` the Potency was “inactive”.
In the case of `CC(=O)c1c(C)[nH]c(C(=O)OCC(=O)c2ccc3c(c2)NC(=O)CO3)c1C`, the Potency is reported as “inactive”.
With `Cc1ccc(S(=O)(=O)Nc2nc3n(n2)C(c2ccc(Cl)cc2)C=C(c2ccccc2)N3)cc1` (stereo not drawn) the Potency was “inactive”.
`CN1CCC(N(C)C(S)=NCCc2ccccc2)CC1` was tested, and the Potency was “inactive”.
In the case of `COCCn1c(N)c(C(=O)NCc2cccs2)c2nc3ccccc3nc21`, the Potency is reported as “inactive”.
In the case of `Cc1ccc(O)c(C(=O)CC(=O)c2ccccc2Cl)c1`, the Potency is reported as “inactive”.
For `CC(C)C[C@H](N)c1nnc(S(=O)(=O)Cc2cccc(F)c2)o1`, the Potency was 39.8 µM (active).
In the case of `COc1cc(OC)c(OC)cc1/C=C1\Oc2cc(OCC(=O)N3Cc4ccccc4C[C@H]3C(=O)O)ccc2C1=O`, the Potency is reported as “inactive”.
In the case of `Cc1ccc(C(=O)CSc2nnc(C3CC3)n2C2CC2)s1`, the Potency is reported as “inactive”.
With `COc1ccc(C(C(=O)NC2CCCC2)N(C(=O)c2ccco2)c2cc3c(cc2C(C)=O)OCO3)cc1` (stereo not drawn) the Potency was “inactive”.
For `O=C(CSc1nnc(-c2cccc(Br)c2)o1)N1CCNC1=O`, the Potency was “inactive”.
With `Cc1cc(O)c(CN(C)C)c2c1C(=O)/C(=C/c1ccco1)O2` the Potency was “inactive”.
For `CCCOC(=O)c1c(NC(=O)c2nc3ncccn3n2)sc(C(N)=O)c1C`, the Potency was “inactive”.
With `COC(=O)Cc1cnc(NC(=O)CSc2nc(O)cc(C(C)C)n2)s1` the Potency was “inactive”.
For `COc1cc(CNC2CCCC2)cc(Cl)c1OCc1ccccc1F`, the Potency was 28.2 µM (active).
For `COc1ccccc1N1C(=O)C2C(C(=O)c3ccccc3)=NN(c3ccccc3)C2C1=O` (stereo not drawn), the Potency was “inactive”.
In the case of `CNC(=O)c1ccc(-c2sc3nc(N4CCOCC4)c4c(c3c2N)CC(C)(C)OC4)o1`, the Potency is reported as “inactive”.
With `OC(CNC1CCCC1)COc1ccc(-c2ccccc2)cc1` (stereo not drawn) the Potency was “inactive”.
In the case of `CC(C)(C)[S+]([O-])N1Cc2cc(C(=O)NCc3ccc(Oc4ccccc4)cc3)nc(-c3cccc(-c4cc5ccccc5o4)c3)c2[C@@H]1CCO` (stereo partly drawn), the Potency is reported as 39.8 µM (active).
`COc1ccc(Cc2c(-c3ccc(OC)c(OC)c3)nc3c(C)cc(Br)cn23)c(C)c1` was tested, and the Potency was 20 µM (active).

Source: ChEMBL document CHEMBL1201862, “PubChem BioAssay data set” (2004)
